Activity calls are given as the source filed them.
Legend:
[1] = binders of probe aFSTL3 on microarray, primary screen, stem cell growth factor project, biochemical, small-molecule microarray, fluorescence 635/667 (AID 1064); conditions: higher = more signal;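 note: measures binding of the biotinylated anti-FSTL3 antibody to printed compounds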
[2] = binders from COS7 lysate, DM2A8 probe, primary screen, torsin A project, cell lysate, small-molecule microarray, fluorescence 635/667 (AID 1065); conditions: higher = more signal, COS7 lysate expressing mutant human TOR1A
[3] = binders of probe aFGF2 on microarray, primary screen, stem cell growth factor project, biochemical, small-molecule microarray, fluorescence 635/667 (AID 1067); conditions: higher = more signal;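 note: measures binding of biotinylated aFGF2 protein to printed compounds on slides; z-score merges feature fluorescence and signal-to-noise across triplicate slides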
[4] = binders of probe aFGF10 on microarray, primary screen, stem cell growth factor project, biochemical, small-molecule microarray, fluorescence 635/667 (AID 1071); conditions: higher = more signal;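 note: score merges 667 nm spot intensity and signal to noise from triplicate slides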
[5] = target: Neurogenic locus notch homolog protein 2 (Homo sapiens) (UniProt Q04721); assay: Notch2 binders on small-molecule microarrays, primary screen, biochemical, small-molecule microarray, 635 nm fluorescence, stem cell growth factors (AID 1073); conditions: Notch2 binding, higher = more signal
[6] = target: Pro-neuregulin-1, membrane-bound isoform (Homo sapiens) (UniProt Q02297); assay: NRG1 binders on small-molecule microarrays, primary screen, psychiatric disease protein project, biochemical, small-molecule microarray, fluorescence 635/667 (AID 1075); conditions: NRG1 binding, 635 nm fluorescence, higher = more signal;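 note: score combines 667 nm spot fluorescence with signal to noise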
[7] = test system: Neuregulin-1 EGF-like domain; assay: binders of neuregulin-1 EGF-like domain, primary screen, biochemical, small-molecule microarray, 635 nm fluorescence (AID 1081); conditions: small-molecule microarray binding, higher = more signal;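 note: binding of the protein to compounds printed on small-molecule microarray slides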
[8] = FRG1 promoter luciferase signal modulators, primary screen, FRG1 inhibition for FSHD, cell-based, C2C12 myotubes, firefly/Renilla luciferase, luminescence (AID 1084); conditions: higher = more signal, called active from +8 up or from −8 down
[9] = binders of probe aFST on microarray, primary screen, stem cell growth factor project, biochemical, small-molecule microarray, fluorescence 635/667 (AID 1086); conditions: higher = more signal;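 note: score merges 667 nm fluorescence with signal-to-noise of each printed compound spot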
[10] = binders of probe aHhip on microarray, primary screen, stem cell growth factor project, biochemical, small-molecule microarray, fluorescence 635/667 (AID 1087); conditions: higher = more signal;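 note: score merges spot fluorescence at 667nm with spot signal to noise ratio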

Sequence of Pro-neuregulin-1, membrane-bound isoform (Homo sapiens) (Q02297 whole entry, looked up, the tested form may be a part, canonical isoform): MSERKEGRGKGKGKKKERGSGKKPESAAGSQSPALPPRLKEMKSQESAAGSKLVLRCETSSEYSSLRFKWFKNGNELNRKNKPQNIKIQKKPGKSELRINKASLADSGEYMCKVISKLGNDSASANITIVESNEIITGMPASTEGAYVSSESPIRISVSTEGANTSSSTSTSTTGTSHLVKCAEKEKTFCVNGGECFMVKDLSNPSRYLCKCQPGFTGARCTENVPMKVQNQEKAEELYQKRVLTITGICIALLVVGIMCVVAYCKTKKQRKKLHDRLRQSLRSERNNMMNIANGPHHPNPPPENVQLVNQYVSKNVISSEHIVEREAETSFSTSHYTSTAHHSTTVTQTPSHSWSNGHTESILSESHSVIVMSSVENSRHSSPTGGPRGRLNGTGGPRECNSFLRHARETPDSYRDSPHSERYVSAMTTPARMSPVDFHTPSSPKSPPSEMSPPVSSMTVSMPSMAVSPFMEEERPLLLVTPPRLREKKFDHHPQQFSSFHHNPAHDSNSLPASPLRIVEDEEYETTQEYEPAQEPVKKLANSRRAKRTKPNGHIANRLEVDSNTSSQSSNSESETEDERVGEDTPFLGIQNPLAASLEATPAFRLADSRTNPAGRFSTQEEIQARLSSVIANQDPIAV
Sequence of Neurogenic locus notch homolog protein 2 (Homo sapiens) (Q04721 whole entry, looked up, canonical isoform): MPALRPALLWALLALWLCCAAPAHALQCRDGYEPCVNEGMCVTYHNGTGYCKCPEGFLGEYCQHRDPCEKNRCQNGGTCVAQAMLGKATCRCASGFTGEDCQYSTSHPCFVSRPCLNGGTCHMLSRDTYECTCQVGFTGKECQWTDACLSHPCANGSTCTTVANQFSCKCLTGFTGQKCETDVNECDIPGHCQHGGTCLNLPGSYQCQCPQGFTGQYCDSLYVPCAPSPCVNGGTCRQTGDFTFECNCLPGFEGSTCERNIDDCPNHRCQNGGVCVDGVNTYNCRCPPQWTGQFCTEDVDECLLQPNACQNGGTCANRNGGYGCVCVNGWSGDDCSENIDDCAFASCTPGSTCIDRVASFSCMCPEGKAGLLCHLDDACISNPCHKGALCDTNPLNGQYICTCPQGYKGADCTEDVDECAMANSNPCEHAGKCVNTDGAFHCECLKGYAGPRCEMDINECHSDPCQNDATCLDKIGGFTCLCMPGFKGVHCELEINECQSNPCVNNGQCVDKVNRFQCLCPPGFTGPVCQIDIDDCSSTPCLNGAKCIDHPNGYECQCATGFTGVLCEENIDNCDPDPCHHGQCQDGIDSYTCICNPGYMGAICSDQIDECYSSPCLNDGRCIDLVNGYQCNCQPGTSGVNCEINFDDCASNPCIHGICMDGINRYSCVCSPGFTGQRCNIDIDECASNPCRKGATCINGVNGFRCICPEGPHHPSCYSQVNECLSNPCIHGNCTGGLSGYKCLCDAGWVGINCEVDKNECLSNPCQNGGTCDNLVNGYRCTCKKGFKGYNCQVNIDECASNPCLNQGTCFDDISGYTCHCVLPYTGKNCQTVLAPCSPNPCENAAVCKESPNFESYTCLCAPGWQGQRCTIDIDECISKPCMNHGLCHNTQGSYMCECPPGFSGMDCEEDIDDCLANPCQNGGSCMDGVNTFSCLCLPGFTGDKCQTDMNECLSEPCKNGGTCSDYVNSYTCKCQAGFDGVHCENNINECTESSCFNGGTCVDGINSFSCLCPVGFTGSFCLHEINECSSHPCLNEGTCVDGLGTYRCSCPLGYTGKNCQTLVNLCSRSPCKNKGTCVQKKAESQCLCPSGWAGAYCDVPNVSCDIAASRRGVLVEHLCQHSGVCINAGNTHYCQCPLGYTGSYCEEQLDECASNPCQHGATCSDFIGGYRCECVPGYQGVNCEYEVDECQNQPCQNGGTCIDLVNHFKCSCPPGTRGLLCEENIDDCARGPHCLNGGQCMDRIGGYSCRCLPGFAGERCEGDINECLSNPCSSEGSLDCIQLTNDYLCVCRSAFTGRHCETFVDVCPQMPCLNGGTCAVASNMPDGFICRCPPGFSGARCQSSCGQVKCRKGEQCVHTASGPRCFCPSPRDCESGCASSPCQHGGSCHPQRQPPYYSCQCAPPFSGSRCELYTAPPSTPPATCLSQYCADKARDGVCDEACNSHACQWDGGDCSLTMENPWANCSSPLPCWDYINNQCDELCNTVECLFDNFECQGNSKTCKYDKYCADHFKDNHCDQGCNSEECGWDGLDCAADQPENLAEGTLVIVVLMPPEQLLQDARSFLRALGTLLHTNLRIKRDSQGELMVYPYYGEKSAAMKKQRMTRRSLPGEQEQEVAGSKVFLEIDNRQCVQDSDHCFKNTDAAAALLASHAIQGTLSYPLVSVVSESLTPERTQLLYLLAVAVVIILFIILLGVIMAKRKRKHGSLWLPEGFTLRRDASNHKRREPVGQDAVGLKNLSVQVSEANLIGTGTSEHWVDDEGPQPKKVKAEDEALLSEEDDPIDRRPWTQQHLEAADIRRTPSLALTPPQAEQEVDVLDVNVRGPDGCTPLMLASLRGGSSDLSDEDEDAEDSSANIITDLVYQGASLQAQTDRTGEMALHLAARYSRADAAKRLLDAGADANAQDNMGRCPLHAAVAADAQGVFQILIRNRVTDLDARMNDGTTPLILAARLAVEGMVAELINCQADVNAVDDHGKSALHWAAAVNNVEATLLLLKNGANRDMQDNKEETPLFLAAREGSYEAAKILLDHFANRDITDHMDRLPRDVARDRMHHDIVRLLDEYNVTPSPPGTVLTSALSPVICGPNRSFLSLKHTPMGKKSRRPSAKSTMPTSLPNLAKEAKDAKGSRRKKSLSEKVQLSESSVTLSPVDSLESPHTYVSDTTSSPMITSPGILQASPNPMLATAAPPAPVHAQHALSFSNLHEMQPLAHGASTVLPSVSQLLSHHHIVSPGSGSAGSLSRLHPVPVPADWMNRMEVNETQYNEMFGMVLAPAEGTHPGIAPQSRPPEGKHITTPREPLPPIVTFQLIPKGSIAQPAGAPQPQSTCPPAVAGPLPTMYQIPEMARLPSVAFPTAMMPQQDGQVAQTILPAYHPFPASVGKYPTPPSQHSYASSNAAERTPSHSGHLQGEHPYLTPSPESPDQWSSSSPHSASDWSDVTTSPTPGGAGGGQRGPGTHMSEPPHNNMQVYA

Compound | composite z-score [1] | composite z-score [2] | composite z-score [3] | composite z-score [4] | composite z-score [5] | composite z-score [6] | composite z-score [7] | z-score [8] | composite z-score [9] | composite z-score [10]
COCCOC(=O)N1C(=O)[C@@]2(c3cc(C#CCCO)ccc31)[C@H](C(N)=O)[C@H]1C(=O)O[C@H](c3ccccc3)[C@H](c3ccccc3)N1[C@@H]2c1ccc(O)cc1 | -0.025 | -0.283 | -0.0145 | 0.413 | -0.242 | 0.298 | 0.171 | 0.663 (inactive) | -0.0464 | -0.202
C=CCNC(=O)[C@H]1[C@@H]2C(=O)O[C@@H](c3ccccc3)[C@@H](c3ccccc3)N2[C@@H](c2ccccc2OCCO)[C@]12C(=O)Nc1ccc(C#CCC(C(=O)OC)C(=O)OC)cc12 | 0.0775 | 0.44 | 0.0468 | 0.423 | 1.53 | 1.46 | 1.34 | -0.616 (inactive) | 1.08 | 0.409
C[N+](C)(C)CCCCNC(=O)[C@@H]1C[C@@H]2C(=O)N[C@@H](Cc3ccccc3)C(=O)N2[C@@H]1c1cccc(OCCO)c1 | 0.241 | -0.108 | -0.147 | 0.394 | -0.39 | 1.01 | 1.14 | 1.51 (inactive) | -0.253 | -0.195
COc1cc(COC(C)=O)ccc1OC(C)=O | 0.299 | -0.0075 | 0.188 | 0.209 | 0.137 | 0.14 | -0.464 | -0.681 (inactive) | 0.408 | 0.318
C=C(COC)/C(=C/C[C@@H](OC(C)=O)c1ccc(OCCO)cc1)c1cnc2ccccc2c1 | -0.123 | 0.093 | 0.0059 | 0.647 | 0.912 | 0.521 | 0.957 | -0.265 (inactive) | 0.253 | 0.0413
COc1ccc(C(O)C2C=CC3C(=O)N(Cc4ccccc4)C(=O)C3N2n2cnnc2)cc1OCc1ccccc1 (stereo not given) | -0.0405 | -0.209 | -0.0996 | 0.193 | -0.0176 | 0.834 | 0.613 | 0.364 (inactive) | 0.777 | -0.0296
COC(=O)[C@H](Cc1ccccc1)N1CC2=C[C@@H](C3CC3)n3c(=O)n(C)c(=O)n3[C@H]2[C@@H]1[C@@H](O)Cc1ccccc1 | -0.575 | 1.5 | 0.0066 | 0.369 | 0.319 | 0.323 | 0.997 | 0.892 (inactive) | 0.559 | -0.296
O=C1C[C@@](C(=O)NC2CC2)(c2ccc([N+](=O)[O-])cc2)[C@@H](c2ccc(CO)cc2I)N1C1CCCCC1 | -0.407 | 0.722 | 0.0043 | 0.496 | 0.677 | 1.04 | 1.34 | -0.165 (inactive) | 0.419 | 0.075
Cc1ccccc1C(O)C1C=CC2C(=O)N(c3ccccc3)C(=O)C2N1Nc1ccc(C(C)C)cc1 (stereo not given) | -0.0476 | -0.0455 | 0.0536 | 0.82 | 1.5 | 1.27 | 0.592 | -0.729 (inactive) | 1.41 | 0.142
COCCOC(=O)N1C(=O)[C@@]2(c3cc(C#Cc4ccc(OC)cc4)ccc31)[C@H](c1ccc(OCCO)cc1)N1[C@H](c3ccccc3)[C@H](c3ccccc3)OC(=O)[C@H]1[C@@H]2C(=O)N1CCN(c2ncccn2)CC1 | -0.144 | 0.316 | -0.0113 | 0.397 | 0.926 | -0.318 | 1.13 | 0.598 (inactive) | 0.736 | 0.0176
C=C[C@@H](COC(=O)OC(C)(C)C)N(Cc1ccc(OC)cc1)S(=O)(=O)c1ccc(Br)cc1 | -0.492 | 0.544 | -0.0598 | 0.0626 | 0.779 | 0.142 | 0.8 | -2.35 (inactive) | 0.481 | 0.0505
CCOC(=O)[C@H]1C/C=C/C[C@H](C(=O)OCC)C(=O)O[C@H]2[C@@H](OC)O[C@H](CO)[C@@H](OC(=O)c3c(OC)cccc3OC)[C@@H]2OC1=O | 1.03 | 0.321 | -0.0275 | 0.259 | 0.297 | 1.12 | 1.02 | 0.418 (inactive) | 0.951 | 1.32
CC1(C)[C@@H]2CC(C(O)C3C=CC4C(=O)N(c5ccccc5)C(=O)C4N3Nc3ccc([N+](=O)[O-])cc3)=C[C@H]1C2 (stereo not given in full) | -0.204 | 0.325 | -0.0834 | 0.873 | 1.7 | 1.88 | 1.2 | -1.08 (inactive) | 0.352 | -0.0852
